GAA850 FXN act: FXN promoter activators, primary screen, cell-based, luciferase luminescence, HEK293 lucGAA850. HEK293 lucGAA850 FXN promoter luciferase reporter, 24 h; percent of 10 µM SAHA response. 360,000 tested, 0.56% active. activation, % at 6 µM;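 active = activation above the average of all compounds screened plus 3 SD, cutoff fixed separately per campaign, cut at about 7.5% in these data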;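 note: 0% = DMSO wells and 100% = 10 µM SAHA wells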
F508del corr: F508del CFTR correction, initial screen, CFBE line, single point; CFBE cells, YFP halide quenching; stimulated with forskolin plus potentiator P3; % fluorescence drop versus neutral controls; activity (quench increase), % at 7.58 µM; 350,000 tested, 0.36% active; AID 720511, 2013;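 active = mean added fluorescence quench of at least 8% versus neutral control, with both replicates also reaching 8%; inconclusive = only one of the mean or replicate conditions met; inactive = mean below 8% and not both replicates reaching 8%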;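 note: cells transiently co-express mutant CFTR-F508del with the halide-sensitive YFP; corrector assay measuring rescue of mutant channel to the surface after 24 h compound exposure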
PAX8 inh HTS: inhibitors of PAX8-driven TPO luciferase reporter, primary screen, RMG-I cells, single concentration. SteadyGlo, 24 h. inhibition, % at 12.6 µM. 360,000 tested, 1.2% active. AID 652154, 2013;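 active = mean replicate inhibition at least 60% with every replicate also reaching 60%; inconclusive = only one of the two criteria is met; inactive = mean below 60% and not all replicates reaching 60%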;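 note: luciferase light reporting Pax8 driven TPO promoter activity; plate controls were median of neutral control wells for no effect and mitoxantrone controls for full effect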
EWS-Fli inh: EWS/Fli-driven NR0B1 reporter inhibitors, primary screen, A673 cells, NR0B1 luciferase, luminescence, MLPCN library; viability-normalised; inhibition, % at 12.6 µM; 350,000 tested, 0.67% active; AID 651661, 2012;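 active = mean inhibition of at least 50% after viability correction, with every replicate also passing that limit; inconclusive = mean reaches 50% but only one of two replicates passes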;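 note: firefly luciferase signal divided by Alamar Blue viability fluorescence both relative to DMSO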
HIV Env fusion: inhibitors of HIV-1 Env-driven cell-cell fusion, primary screen, HeLa-JRFL effector, CEM21 target cells, luciferase | AID 651610, 2012 | 360,000 tested, 1.1% active | inhibition, % at 12.3 µM;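 active = mean replicate inhibition score of at least 50 and every replicate individually at or above 50; inconclusive = only one of the two criteria met; inactive = mean below 50 and not all replicates reaching 50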;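 note: 0% = plate neutral controls and 100% = maraviroc near 300 nM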
An asterisk follows results filed as active; ? = inconclusive; . = no result shown; [ ] = dose if it differs, or a comment. Sampled rows, rich in hits. Any-hit rate of the full collection: about 2.5%.

SMILES	GAA850 FXN act	F508del corr	PAX8 inh HTS	EWS-Fli inh	HIV Env fusion
CCCCOCCCNC(=O)C[C@H]1C[C@@]2(C(=O)OC)C(=C[C@H](C(C)(C)C)O[C@@H]2C)N(CCC2=CCCCC2)C1=O	.	0.7	27.0	23.4	65.6*
CCCNC(=O)[C@@H]1[C@@H](CO)[C@@H]2Cn3c(ccc(-c4cccc(F)c4)c3=O)[C@H]1N2C(C)=O	.	0.1	1.6	-4.4	.
Cc1ccc(S(=O)(=O)N(C)C[C@@H]2Oc3ccc(NC(=O)Cn4cnnn4)cc3CC(=O)N([C@@H](C)CO)C[C@@H]2C)cc1	.	-1.8	7.5	-8.5	33.1[16.7 µM]
Cc1c(N/N=C(\C#N)C(=O)c2ccc(Cl)cc2)c(=O)n(-c2ccccc2)n1C	0.6	.	64.5*	.	31.7
COc1ccc(C(=O)C=Cc2ccc3c(c2)OCO3)cc1OC	2.2	2.0	-13.7	-4.6	-9.5
C[C@@H]1CCCCO[C@H](CN(C)C(=O)Cc2ccccc2)[C@H](C)CN([C@@H](C)CO)C(=O)c2cc(NC(=O)Nc3ccc(C(F)(F)F)cc3)ccc2O1	.	5.6	78.6*	-10.6	21.7[16.7 µM]
O=C(C[C@@H]1CC[C@H](NC(=O)Nc2cc(F)ccc2F)[C@H](CO)O1)Nc1ccc(-c2ccccc2)cc1	.	3.5	-2.4	-8.1	.
C[C@@H]1CCCCO[C@@H](CN(C)CC2CCCCC2)[C@H](C)CN([C@H](C)CO)C(=O)c2cc(NC(=O)Cc3ccccc3)ccc2O1	.	1.0	-18.5	3.4	22.2[16.7 µM]
Cc1ccc(OCC(=O)Nc2ccc3c(c2)ncn3C)cc1	0.8	22.0*	5.6	-2.5	.
COc1cccc(/C=C2\SC(=S)N(CCC(=O)NCCc3ccc(O)cc3)C2=O)c1	-0.6	0.0	99.9*	.	-20.8
Cn1nc(CC(=O)Nc2ccc3c(c2)CCC3)c2ccccc2c1=O	-1.3	.	-11.0	.	78.8*
C/C(=N\OCC(=O)NCC(F)(F)F)c1cc2ccccc2o1	0.3	-1.4	83.8*	-71.3	.
CC12N=C3SCC(=O)N3[C@H](c3ccccc3O1)[C@H]2CO[Si](C)(C)C(C)(C)C	.	-0.3	6.1	-1.6	8.0[16.7 µM]
O=C(NC(Nc1ncc(S(=O)(=O)c2ccc([N+](=O)[O-])cc2)s1)(C(F)(F)F)C(F)(F)F)c1ccc(Cl)cc1	2.1	.	76.2*	.	143.5*
O=C(C1CCCC1)N1C[C@@H]2N[C@H](C1)C2c1ccc(-c2cccc(F)c2)cc1 (stereo partly drawn)	.	1.3	.	-4.0	.
COc1ccc2c3c(n(C)c2c1)[C@H](CO)N(C)CC31CCN(S(=O)(=O)c2cccc(C)c2)CC1	.	-0.6	.	-6.7	.
COc1ccc(NC(=O)Nc2cccc3c2O[C@H](CN(C)S(=O)(=O)c2cn(C)cn2)[C@@H](C)CN([C@@H](C)CO)C3=O)cc1	.	0.4	.	-1.1	-0.9[16.7 µM]
C[C@@H]1CN([C@H](C)CO)S(=O)(=O)c2ccc(C3=CCCCC3)cc2O[C@@H]1CN(C)C(=O)C1CCC1	.	-0.7	.	6.2	23.6[16.7 µM]
CCOC(=O)/C=C/C(=O)Nc1cc(S(=O)(=O)Nc2ccc(OC)cc2)ccc1N1CCOCC1	-3.8	-3.5	98.2*	-4.8	38.9
Cc1ccc(-c2ccc3c(c2)O[C@H](CN(C)S(C)(=O)=O)[C@H](C)CN([C@@H](C)CO)S3(=O)=O)cc1	.	0.2	.	-9.8	-0.1[16.7 µM]
COc1ccc(NC(=S)NCCCN2CCN(C3CCCCC3)CC2)cc1	-0.8	-1.5	15.6	-1.6	62.8*
COc1cc([C@@H]2C[C@H]3CN(c4ccccc4)C(=O)[C@]34CCCN24)cc(OC)c1OC	-2.0	1.5	8.1	7.6	20.6
C[C@@H]1CN([C@@H](C)CO)S(=O)(=O)c2ccc(-c3ccccc3)cc2O[C@H]1CN(C)S(C)(=O)=O	.	-2.1	.	-2.7	57.2*[16.7 µM]
COc1ccc(S(=O)(=O)Nc2ccc3c(c2)C(=O)N([C@H](C)CO)C[C@H](C)[C@@H](CN(C)C(=O)NC(C)C)OCCCC[C@H](C)O3)cc1	.	7.3	-1.4	-9.1	-136.2[16.7 µM]
COc1ccc(NC(=O)CSc2nc(N)c3cc4c(nc3n2)CCCC4)cc1	5.6	.	-93.7	.	-34.0
SMILES	GAA850 FXN act	F508del corr	PAX8 inh HTS	EWS-Fli inh	HIV Env fusion
C[C@@H]1CN([C@@H](C)CO)C(=O)Cc2cc(NC(=O)NC3CCCCC3)ccc2O[C@@H]1CN(C)S(=O)(=O)c1ccc(Cl)cc1	.	-4.8	18.8	20.3	59.5*[16.7 µM]
Cc1ccc(-c2cc[n+](Cc3ccccc3)cc2)cc1	-0.6	-3.9	17.4	11.7	35.0
Nc1ccc2c(c1Cl)C(=O)c1ccc(N)c(Cl)c1C2=O	8.4*	2.3	-63.7	-90.6	-30.8
C=C(C)C(=O)Oc1ccc(N2C(=O)CCC2=O)cc1	1.2	-1.1	20.9	5.6	0.7
O=C(CCCN1CCC(O)(c2cccc(C(F)(F)F)c2)CC1)c1ccc(F)cc1	-1.0	8.3*	2.8	10.8	2.3
CCOc1ccc(-c2nc(CSCC(=O)NC3CC3)c(C)o2)cc1	-13.6	.	.	.	.
CCC[N+]1(CC#CCC(c2ccccc2)c2ccccc2)CCCCC1	-0.7	.	?	28.4	74.2*
COc1cc(C(=O)OCC(=O)Nc2sccc2C(N)=O)cc(OC)c1OC	-6.7	-1.6	8.9	61.2*	13.8
Cc1ccc(OCC(=O)Nc2ccc3c(c2)nc(CCN2CCN(c4ccccn4)CC2)n3C)cc1	-1.6	-0.1	52.1	15.6	60.6*
CCC(=O)N1CC(=O)N2[C@H](CO)[C@@H](c3ccc(-c4cccnc4)cc3)[C@H]2C1	.	0.0	14.3	3.2	.
C=C1C(=O)O[C@@H]2[C@H]1CC[C@H](C)[C@]1(O)CCC(=O)[C@@]21C	-2.5	-4.1	89.5*	-9.5	8.8
NC(=O)CC(NC(=O)c1ccc(Br)cc1)c1ccc(N2CCC(Cc3ccccc3)CC2)c([N+](=O)[O-])c1 (stereo not drawn)	1.8	-1.9	11.1	8.6	22.2

Compound activity as filed in PubChem BioAssay.
